The panel holds about 79,000 compounds, 15% with a hit somewhere; the sample as a whole holds those more often. Unmarked numbers belong to inactive results. The source made the active and inactive calls. Rule as the data show it: active = growth inhibition above about 70%; inactive = the rest.

The first experiment can be described thus: NCI Yeast Anticancer Drug Screen. Data for the sgs1 mgt1 strain (AID 161).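 Also: 0% = growth of cultures given vehicle only.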 Conditions: S. cerevisiae sgs1 mgt1 strain, at 50.0 µM, active compounds read high. A digest of the protocol:
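Genetically altered yeast, compound exposure, growth inhibition relative to vehicle.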
With `Nc1ncnc(N)c1NC(=O)c1ccc(CCc2ccccc2)c(Cl)c1`, the growth inhibition was 21.6%.

Consider `CCCCCCCN1C=CCC(S(=O)(=O)N2CCOCC2)=C1`, for which the growth inhibition is -11.4%.

Turning to `CSc1c(S(C)=O)[nH]c2cc(Br)cc(Br)c12` (configuration not stated), the growth inhibition was 88.7% (active).

For `C/C=C/C=N/SC(c1ccccc1)(c1ccccc1)c1ccccc1`, the growth inhibition was -5.05%.

For the compound `COc1cc(/C=C/C(=O)c2sc(NNC(C)=O)nc2C)ccc1O`, the growth inhibition was 19.3%.

For `CC[n+]1ccc(/C=C\c2c(Cl)cccc2Cl)cc1`, the growth inhibition is 5.65%.

For `C=CCOC(=O)C1CC=CCC1C(=O)OCC=C` (configuration not stated), the growth inhibition is -17.9%.

Consider `N#C/C(=C/O)c1ccccc1`, for which the growth inhibition is -0.75%.

In the case of `COC(=O)CCSCC(N)C(=O)O` (configuration not stated), the growth inhibition is -13.3%.

With `CCOCCOc1nc(C)cc(C)c1C#N`, the growth inhibition was -8.05%.

For the compound `CC(OS(C)(=O)=O)C(C)OS(C)(=O)=O` (configuration not stated), the growth inhibition was -11.7%.

`COc1ccccc1NS(=O)(=O)c1ccc2ncn(NS(=O)(=O)c3ccc(Cl)cc3)c(=O)c2c1`: the growth inhibition is 30.1%.

For `ClC1CC2CC1C1CCCC21` (configuration not stated), the growth inhibition was -16.1%.

For the compound `CN1CCN(C(=O)/C(=C/c2ccccc2)NC(=O)c2ccccc2)CC1`, the growth inhibition is 8.05%.

Consider `CCCCCCC(CC)C(N)=O` (configuration not stated), for which the growth inhibition is -4.1%.

On to `O=C1CN(c2ccc(Cl)cc2)C(=O)CN1CCN1CC(=O)N(c2ccc(Cl)cc2)CC1=O`, for which the growth inhibition is -3.25%.

As to `COC(=O)C1=C(C(=O)OC)C(C)(C)N=N1`, the growth inhibition is 12.7%.

`O=S1(=O)CCCC1C(O)c1ccccc1` (configuration not stated): the growth inhibition was -8.85%.

As for `COc1cc(CNC(=O)CCCCCCCCCCSSCCCCCCCCCCC(=O)NCc2ccc(O)c(OC)c2)ccc1O`, the growth inhibition was -22.9%.

With `Cc1ccccc1C(=O)c1ccccc1Cc1cccc2ccccc12`, the growth inhibition is -10.2%.

Turning to `CCCCCCCCCC(=O)OCC1OC(n2cc(F)c(=O)[nH]c2=O)C(NC(=O)OCc2ccccc2)C(OC(=O)CCCCCCCCC)C1O` (configuration not stated), the growth inhibition was -11.8%.

As to `CN(C)CCCN=c1c2ccccc2n(C)c2[nH]c(=O)n(C)c(=O)c12`, the growth inhibition is -16.2%.

Another experiment is described as follows: NCI Yeast Anticancer Drug Screen. Data for the cln2 rad14 strain (AID 165).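 Also: 0% = growth equal to vehicle treated cultures.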 The settings on record: S. cerevisiae cln2 rad14 strain, at 50.0 µM, active compounds read high. A digest of the protocol: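 Growth of compound-exposed yeast (cln2 rad14 genotype) measured and expressed as inhibition relative to vehicle.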
For the compound `N#Cc1c2c(c(-c3cccs3)n(C3OC(CO)C(O)C(O)C3O)c1=S)CCc1ccccc1-2` (configuration not stated), the growth inhibition is -20.4%.

In the case of `CCOC(=O)CCc1c(C)c2c(O)cc(O)cc2oc1=O`, the growth inhibition was 8.3%.

As for `CCOC(=O)C(CCC#N)(CCC#N)C(C)=O`, the growth inhibition is -64.8%.

Regarding `O=c1nc2sc3ccccc3c(=O)n2[nH]1`, the growth inhibition is 6.85%.

Turning to `CC(C)OCCCN(Cn1c(=S)sc2ccccc21)Cn1c(=S)sc2ccccc21`, the growth inhibition is 42.8%.

For the compound `COC(=O)CCC(CCC(=O)O)([N+](=O)[O-])[N+](=O)[O-]`, the growth inhibition is -36.4%.

As to `CCN1CCCN(CC)C1=O`, the growth inhibition was -30.4%.

In the case of `COc1ccc(NC2=CC(=O)C(=O)c3ccccc32)nn1`, the growth inhibition is -34.8%.

`COc1cccc(C(=O)NNC(=O)c2ccc3ccccc3c2)c1`: the growth inhibition is 6.55%.

For the compound `Cc1cccc(Cl)c1NC(=O)c1cccc([N+](=O)[O-])c1`, the growth inhibition was -7.95%.

`COC(=O)C1=C(C(=O)OC)C(=Nc2ccccc2)c2ccccc2C1=O`: the growth inhibition is 8.2%.

In the case of `Cc1nc2ccccc2nc1N1CCCC1`, the growth inhibition was -25.2%.

On to `COc1ccc(N=C2C(=Nc3ccc(OC)cc3)N(c3ccc(OC)cc3)C(=S)N2C)cc1`, for which the growth inhibition was -12%.

For the compound `CCSc1ccc(C)cc1`, the growth inhibition is 26.5%.

As for `COc1ccc(/C(Br)=C2\OC(=O)c3ccccc32)cc1`, the growth inhibition is -35.1%.

As for `NC(N)=NC1NCC(=O)S1` (configuration not stated), the growth inhibition was 4.6%.

Consider `COc1ccc(N)c(C(O)CCNC(C)=O)c1` (configuration not stated), for which the growth inhibition was -7.5%.

Turning to `CCCCNc1nc(SC)nc2nc[nH]c12`, the growth inhibition is -21.2%.

With `Nc1ncnc(N)c1NC(=O)c1ccc(CCc2ccccc2)c(Cl)c1`, the growth inhibition is -14.2%.

For the compound `CCCCCCCN1C=CCC(S(=O)(=O)N2CCOCC2)=C1`, the growth inhibition is 3.85%.

For `CSc1c(S(C)=O)[nH]c2cc(Br)cc(Br)c12` (configuration not stated), the growth inhibition is 71.6% (active).

As to `C/C=C/C=N/SC(c1ccccc1)(c1ccccc1)c1ccccc1`, the growth inhibition was 4.45%.

In the case of `COc1cc(/C=C/C(=O)c2sc(NNC(C)=O)nc2C)ccc1O`, the growth inhibition was 23.1%.

As to `CC[n+]1ccc(/C=C\c2c(Cl)cccc2Cl)cc1`, the growth inhibition was 3%.

Turning to `C=CCOC(=O)C1CC=CCC1C(=O)OCC=C` (configuration not stated), the growth inhibition was -15.2%.

`N#C/C(=C/O)c1ccccc1`: the growth inhibition was 3.1%.

As for `COC(=O)CCSCC(N)C(=O)O` (configuration not stated), the growth inhibition was -39.5%.

Regarding `CCOCCOc1nc(C)cc(C)c1C#N`, the growth inhibition was -6.4%.

As to `CC(OS(C)(=O)=O)C(C)OS(C)(=O)=O` (configuration not stated), the growth inhibition is -10.4%.

On to `COc1ccccc1NS(=O)(=O)c1ccc2ncn(NS(=O)(=O)c3ccc(Cl)cc3)c(=O)c2c1`, for which the growth inhibition is 0.05%.

In the case of `ClC1CC2CC1C1CCCC21` (configuration not stated), the growth inhibition is 7.2%.

As to `CN1CCN(C(=O)/C(=C/c2ccccc2)NC(=O)c2ccccc2)CC1`, the growth inhibition was -12.7%.

As to `CCCCCCC(CC)C(N)=O` (configuration not stated), the growth inhibition is -7.8%.

As to `O=C1CN(c2ccc(Cl)cc2)C(=O)CN1CCN1CC(=O)N(c2ccc(Cl)cc2)CC1=O`, the growth inhibition is 10.6%.

Turning to `COC(=O)C1=C(C(=O)OC)C(C)(C)N=N1`, the growth inhibition is -1.65%.

As for `O=S1(=O)CCCC1C(O)c1ccccc1` (configuration not stated), the growth inhibition was -60.2%.

Regarding `COc1cc(CNC(=O)CCCCCCCCCCSSCCCCCCCCCCC(=O)NCc2ccc(O)c(OC)c2)ccc1O`, the growth inhibition was 5.9%.

For the compound `Cc1ccccc1C(=O)c1ccccc1Cc1cccc2ccccc12`, the growth inhibition was 1.1%.

For the compound `CCCCCCCCCC(=O)OCC1OC(n2cc(F)c(=O)[nH]c2=O)C(NC(=O)OCc2ccccc2)C(OC(=O)CCCCCCCCC)C1O` (configuration not stated), the growth inhibition was 6.9%.

With `CN(C)CCCN=c1c2ccccc2n(C)c2[nH]c(=O)n(C)c(=O)c12`, the growth inhibition was -9.2%.

Values taken from PubChem BioAssay (NCI).
